Experiment [1] is described as follows: NCI Yeast Anticancer Drug Screen. Data for the rad50 strain (AID 155).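 Note: 0% = growth of vehicle-only cultures of the same strain.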 The settings on record: S. cerevisiae rad50 strain growth inhibition; at 50.0 µM; active compounds read high. In short, it runs like this:
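A DNA repair-deficient yeast mutant serves as the test organism; compound-induced growth inhibition is calculated against vehicle-treated cells.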

Experiment [2] in a line: NCI Yeast Anticancer Drug Screen. Data for the mec2-1 strain (AID 157). The note with it: S. cerevisiae mec2-1 strain, at 50.0 µM, active compounds read high. Summed up:
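Cells of the genetically defined mec2-1 yeast strain are incubated with test compound. Inhibition of growth is calculated against vehicle-treated controls.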

Experiment [3] in a line: NCI Yeast Anticancer Drug Screen. Data for the sgs1 mgt1 strain (AID 161).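 Note: 0% = growth of cultures given vehicle only.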 The note with it: S. cerevisiae sgs1 mgt1 strain, at 50.0 µM, active compounds read high. Summed up: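 Mutant yeast exposed to compound; growth scored against vehicle-only wells.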
Experiment [4] is described as follows: NCI Yeast Anticancer Drug Screen. Data for the cln2 rad14 strain (AID 165).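 Note: 0% = growth equal to vehicle treated cultures.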 The settings on record: S. cerevisiae cln2 rad14 strain, at 50.0 µM, active compounds read high. In short, it runs like this: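 The screen exposed genetically defined yeast (cln2 rad14) to test compounds and scored growth inhibition relative to vehicle-treated controls.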
Experiment [5] in a line: NCI Yeast Anticancer Drug Screen. Data for the bub3 strain (AID 167). The settings on record: S. cerevisiae bub3 mutant strain, at 50.0 µM, active compounds read high. In short, it runs like this: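 Inhibition values come from growth of compound-treated mutant yeast normalised to vehicle-treated controls.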
Experiment [6] is described as follows: NCI Yeast Anticancer Drug Screen. Data for the mlh1 rad18 strain (AID 175). The settings on record: S. cerevisiae mlh1 rad18 strain growth inhibition; at 50.0 µM; active compounds read high. In short, it runs like this: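 Compound-treated yeast growth, normalised to vehicle controls. Strain bears defined DNA repair mutations.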

Molecules are shown by their SMILES. About 79,000 compounds went through this panel and 15% of them were active in at least one assay; those are over-represented in the sample as a whole. Values without a mark were called inactive. The source made the active and inactive calls. Cut-off read from the data, not from the text of the source: active = growth inhibition above about 70%; inactive = the rest.

Consider `O=C(O)CSc1ccccc1`, for which the growth inhibition was 39.5% in experiment [1]; 18.4% in experiment [2]; 17.8% in experiment [3]; 13.3% in experiment [4]; 20.6% in experiment [5]; 0.15% in experiment [6].

Turning to `CC(=O)OCC1OC(n2c3c(cc(C#N)c2=S)CCCCC3)C(OC(C)=O)C(OC(C)=O)C1OC(C)=O` (stereo unspecified), the growth inhibition was 27.1% in experiment [1]; -1.7% in experiment [2]; 3.1% in experiment [3]; -32.9% in experiment [4]; -0.8% in experiment [5]; -7.1% in experiment [6].

On to `CCC(C(C)=O)C(C)=O`, for which the growth inhibition is -46.2% in experiment [1]; -71.5% in experiment [2]; -43.5% in experiment [3]; -24.2% in experiment [4]; -56.6% in experiment [5]; -34.4% in experiment [6].

Turning to `C/C=C(/C=O)[C@@H]1CC2c3c(c4ccccc4n3[C@@H](O)C1)CCN2C` (stereo partly specified), the growth inhibition was -5.45% in experiment [1]; -17.6% in experiment [2]; -4.4% in experiment [3]; -1.1% in experiment [4]; -33.2% in experiment [5]; -16.6% in experiment [6].

As to `O=C(CCCc1ccccc1)NO`, the growth inhibition in experiment [1] is 14.7%; in experiment [2], 33.6%; in experiment [3] it was 17.5%; in experiment [4], 3.35%; in experiment [5] it was 10.8%; in experiment [6], 13.6%.

As to `Cc1nc(=S)[nH][nH]1`, the growth inhibition in experiment [1] was -0.75%; in experiment [2], 16.9%; in experiment [3] it was 6.15%; in experiment [4] it was 3.5%; in experiment [5], 8.15%; in experiment [6], 1%.

Take `CC(C)(C)c1ccn[nH]1.CC(C)(C)c1ccn[nH]1.[Cl-].[Cl-].[O]=[V][O-]`: the growth inhibition is 0.9% in experiment [1]; -12.4% in experiment [2]; 9.65% in experiment [3]; -29.2% in experiment [4]; -21.8% in experiment [5]; -12.8% in experiment [6].

For `CC1(C)C(=O)N(c2ccccc2)C1c1ccccc1` (stereo unspecified), the growth inhibition in experiment [1] is -6.2%; in experiment [2] it was -5.4%; in experiment [3], -1.5%; in experiment [4], -40.5%; in experiment [5] it was 12.1%; in experiment [6] it was -5.7%.

For the molecule `Cc1cc(NC(=O)NCCCCCCNC(=O)Nc2cc(C)on2)no1`, the growth inhibition is 4.95% in experiment [1]; 1.2% in experiment [2]; 1.7% in experiment [3]; -7.75% in experiment [4]; 14.6% in experiment [5]; 0.35% in experiment [6].

`CC(=O)Nc1ccc(OCc2ccccc2)cc1[N+](=O)[O-]`: the growth inhibition is 20.5% in experiment [1]; -11.9% in experiment [2]; 9.75% in experiment [3]; 10.2% in experiment [4]; 6.85% in experiment [5]; 28.2% in experiment [6].

For the molecule `Nc1nc(-c2cccc(S(=O)(=O)O)c2)c([N+](=O)[O-])c(=O)[nH]1`, the growth inhibition in experiment [1] was -10%; in experiment [2], -8.05%; in experiment [3], -15.7%; in experiment [4] it was 10.2%; in experiment [5] it was -24.6%; in experiment [6] it was 17.6%.

Regarding `Nc1ccc2[nH]c(=S)sc2c1`, the growth inhibition in experiment [1] is 11.2%; in experiment [2], 16.4%; in experiment [3] it was -7.2%; in experiment [4], -1.6%; in experiment [5], -0.65%; in experiment [6] it was 3.35%.

As for `N#Cc1c(F)c(F)c(Oc2c(F)c(F)c(F)c(F)c2F)c(F)c1Oc1c(F)c(F)c(F)c(F)c1F`, the growth inhibition in experiment [1] was -1.1%; in experiment [2], 11%; in experiment [3], -11.8%; in experiment [4] it was 9%; in experiment [5], -0.3%; in experiment [6] it was 5.8%.

`O=C(c1cccnc1)c1cc(-c2ccccn2)c(=O)n2ccccc12`: the growth inhibition was 0.7% in experiment [1]; 1.95% in experiment [2]; -13.6% in experiment [3]; -1.05% in experiment [4]; -15.8% in experiment [5]; -36.6% in experiment [6].

Consider `Cc1nn(C(=O)CC(=O)Nc2ccccc2Cl)c(C)c1N=Nc1ccccc1Cl`, for which the growth inhibition in experiment [1] is -11.3%; in experiment [2] it was 1.8%; in experiment [3], -29.1%; in experiment [4], 35.1%; in experiment [5], -8.55%; in experiment [6], -23.1%.

In the case of `CC12CCC3C(CCC4CCCCC43C)C1CCC2CO` (stereo unspecified), the growth inhibition in experiment [1] was 21.8%; in experiment [2] it was 16.4%; in experiment [3] it was 17.8%; in experiment [4] it was -11.3%; in experiment [5], 23.2%; in experiment [6] it was 36.5%.

Turning to `CC(C)(C)OC(=O)NCS(=O)(=O)N(Cc1ccccc1)Cc1ccccc1`, the growth inhibition in experiment [1] was 91.8% (active); in experiment [2], 89% (active); in experiment [3], 51.7%; in experiment [4] it was 82.6% (active); in experiment [5], 79.4% (active); in experiment [6] it was 89.7% (active).

Take `C=CCn1c(C23CC4CC(CC(C4)C2)C3)n[nH]c1=S`: the growth inhibition in experiment [1] was 27.6%; in experiment [2], 37.7%; in experiment [3] it was -8.45%; in experiment [4], 19.2%; in experiment [5], 3.55%; in experiment [6], -26.3%.

`COC(=O)c1ccccc1C(=O)c1ccccc1`: the growth inhibition in experiment [1] is -2.5%; in experiment [2], 9.2%; in experiment [3] it was 3.8%; in experiment [4], -4.75%; in experiment [5], -5.95%; in experiment [6], 8.4%.

Take `CCCC(=O)OCCC(C)C`: the growth inhibition in experiment [1] is 30.9%; in experiment [2], 10.3%; in experiment [3], 13.3%; in experiment [4], -29.9%; in experiment [5] it was -13.5%; in experiment [6], 22.4%.

Regarding `C[Si](C)(C)C#C[I+]c1ccccc1`, the growth inhibition in experiment [1] was -27.6%; in experiment [2] it was -24.4%; in experiment [3], 12.7%; in experiment [4], 5.65%; in experiment [5], 8.95%; in experiment [6], -8.85%.

The values above are taken from PubChem BioAssay (NCI).
